Measurements: PubChem BioAssay (Tox21)
Inconclusive results are not listed. A call without a number means that no potency is given here. Unmarked numbers belong to inactive results. The source made the active and inactive calls. Unless noted, calls follow the shape of the dose curve; as a rule, active = well fitted curve in the direction sought with a large enough effect in the repeat runs; inconclusive = weak or mixed curves; inactive = no such curve, though single readings can be large; an effect the other way counts as inactive or inconclusive.

Legend:
[1] = qHTS assay to identify small molecule agonists of the peroxisome proliferator-activated receptor delta (PPARd) signaling pathway - cell viability counter screen (AID 743211); also: nearly all actives have a fitted effect of over 55% in size; also: potency is read from the fitted curve at half-maximal effect
Procedure, shortened: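 Counter screen for cytotoxicity run in parallel with the PPARd reporter screen. Beta-lactamase reporter HEK293H cells exposed to compounds 17 h; ATP-based CellTiter-Glo luminescence quantified viability.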

[2] = target: Peroxisome proliferator-activated receptor delta (Homo sapiens) (UniProt Q03181); test: qHTS assay to identify small molecule agonists of the peroxisome proliferator-activated receptor delta (PPARd) signaling pathway (AID 743212; calls by dose curve)
Chain of Peroxisome proliferator-activated receptor delta (Homo sapiens) (Q03181 whole entry, looked up): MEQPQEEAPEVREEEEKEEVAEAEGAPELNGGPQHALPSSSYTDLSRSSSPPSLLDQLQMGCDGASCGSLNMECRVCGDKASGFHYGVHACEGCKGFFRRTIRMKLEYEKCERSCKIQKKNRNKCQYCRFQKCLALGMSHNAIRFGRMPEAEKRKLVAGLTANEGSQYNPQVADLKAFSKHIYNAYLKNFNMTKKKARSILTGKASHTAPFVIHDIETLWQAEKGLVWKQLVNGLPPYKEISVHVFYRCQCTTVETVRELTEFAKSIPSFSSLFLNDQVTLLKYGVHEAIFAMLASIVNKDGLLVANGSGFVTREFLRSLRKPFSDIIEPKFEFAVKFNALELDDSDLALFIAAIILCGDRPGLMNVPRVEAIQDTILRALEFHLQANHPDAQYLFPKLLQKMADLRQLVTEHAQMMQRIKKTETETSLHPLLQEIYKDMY
Procedure, shortened: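 GeneBLAzer UAS-bla HEK293H cells carrying a PPARδ construct were exposed to compounds at 37 °C. Beta-lactamase activity was read by FRET fluorescence after 2 h at room temperature with LiveBLAzer B/G substrate.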

[3] = qHTS assay to identify small molecule antagonists of the peroxisome proliferator-activated receptor delta (PPARd) signaling pathway - cell viability counter screen (AID 743213); also: nearly all actives have a fitted effect of over 50% in size; also: potency is read from the fitted curve at half-maximal effect
Procedure, shortened: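 Cytotoxicity counter screen: CellTiter-Glo luminescence read 30 min after addition, in the same wells as the reporter assay. There, PPARd UAS-bla HEK293H cells (3000/well) were treated 17 h at 37 C with compound and 300 nM L165041.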

[4] = target: Peroxisome proliferator-activated receptor delta (Homo sapiens) (UniProt Q03181); test: qHTS assay to identify small molecule antagonists of the peroxisome proliferator-activated receptor delta (PPARd) signaling pathway (AID 743215; active = well fitted inhibition curve with a large enough effect in the signal ratio in the repeat runs, not every such curve was filed as active; the % refers to the signal ratio;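 also: cells stimulated with agonist L165041 at 300 nM final during compound exposure; series mostly up to about 62 µM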)
Procedure, shortened: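 PPARd-bla HEK293H cells (UAS-bla reporter) preincubated 5 h, then given compound plus 300 nM final L165041 agonist for 17 h at 37 C. Beta-lactamase activity read by LiveBLAzer B/G FRET substrate fluorescence after 2 h at room temperature.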

[5] = target: Bile acid receptor (Homo sapiens) (UniProt Q96RI1); test: qHTS assay to identify small molecule antagonists of the farnesoid-X-receptor (FXR) signaling pathway (AID 743217; active = well fitted inhibition curve with a large enough effect in the signal ratio in the repeat runs, not every such curve was filed as active; the % refers to the signal ratio)
Chain of Bile acid receptor (Homo sapiens) (Q96RI1 whole entry, looked up): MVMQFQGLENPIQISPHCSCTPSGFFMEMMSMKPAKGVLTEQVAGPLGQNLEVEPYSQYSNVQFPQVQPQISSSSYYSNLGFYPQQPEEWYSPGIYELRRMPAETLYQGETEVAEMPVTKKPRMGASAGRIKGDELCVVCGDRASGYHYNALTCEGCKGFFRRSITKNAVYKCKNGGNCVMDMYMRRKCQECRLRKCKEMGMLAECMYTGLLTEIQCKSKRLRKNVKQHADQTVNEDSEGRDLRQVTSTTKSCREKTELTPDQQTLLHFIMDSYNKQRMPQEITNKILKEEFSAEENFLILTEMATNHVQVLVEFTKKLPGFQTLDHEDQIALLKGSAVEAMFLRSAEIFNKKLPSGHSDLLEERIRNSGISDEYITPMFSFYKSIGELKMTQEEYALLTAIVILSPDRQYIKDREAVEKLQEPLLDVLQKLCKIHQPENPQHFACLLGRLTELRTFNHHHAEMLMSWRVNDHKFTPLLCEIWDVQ
Procedure, shortened: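 FXR-UAS-bla HEK 293T cells (beta-lactamase reporter) given compound plus chenodeoxycholic acid (50 uM final), 16 h at 37C. LiveBLAzer B/G FRET substrate added for 2 h at room temperature; fluorescence read.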

[6] = qHTS assay to identify small molecule agonists of the farnesoid-X-receptor (FXR) signaling pathway - cell viability counter screen (AID 743218); also: nearly all actives have a fitted effect of over 45% in size; also: potency is read from the fitted curve at half-maximal effect
Procedure, shortened: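 FXR-UAS-bla HEK 293T cells exposed to compounds for 16 h at 37C. Cytotoxicity read in the same wells by CellTiter-Glo luminescence after 30 min at room temperature, following the beta-lactamase FRET read.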

[7] = target: Vitamin D3 receptor (Homo sapiens) (UniProt P11473); test: qHTS assay to identify small molecule antagonists of the vitamin D receptor (VDR) signaling pathway (AID 743223; active = well fitted inhibition curve with a large enough effect in the signal ratio in the repeat runs, not every such curve was filed as active; the % refers to the signal ratio)
Chain of Vitamin D3 receptor (Homo sapiens) (P11473 whole entry, looked up): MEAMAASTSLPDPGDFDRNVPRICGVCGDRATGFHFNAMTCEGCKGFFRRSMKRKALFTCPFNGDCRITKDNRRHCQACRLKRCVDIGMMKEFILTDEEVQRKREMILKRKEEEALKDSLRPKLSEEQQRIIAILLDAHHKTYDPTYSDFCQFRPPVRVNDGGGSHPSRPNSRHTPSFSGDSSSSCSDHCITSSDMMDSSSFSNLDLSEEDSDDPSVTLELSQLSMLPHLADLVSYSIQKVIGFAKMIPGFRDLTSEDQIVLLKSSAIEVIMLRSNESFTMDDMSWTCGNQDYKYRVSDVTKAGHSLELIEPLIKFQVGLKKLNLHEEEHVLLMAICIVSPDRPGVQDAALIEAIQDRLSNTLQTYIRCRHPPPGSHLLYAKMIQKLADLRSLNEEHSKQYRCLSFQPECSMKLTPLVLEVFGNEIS
Procedure, shortened: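 Cells carrying a VDR-driven beta-lactamase reporter (VDR-bla) were co-treated with compound and 3 nM final 1alpha,25-dihydroxyvitamin D3 for 16 h at 37C; reporter activity was measured as FRET substrate fluorescence after 2 h at room temperature.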

[8] = qHTS assay to identify small molecule antagonists of the vitamin D receptor (VDR) signaling pathway - cell viability counter screen (AID 743225); also: nearly all actives have a fitted effect of over 50% in size; also: potency is read from the fitted curve at half-maximal effect
Procedure, shortened: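 HEK293T VDR-bla; cpd + 1a,25-(OH)2D3 3 nM final, 16 h 37C/5% CO2; B/G FRET substrate 2 h RT; then CellTiter-Glo 30 min RT, luminescence.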

[9] = qHTS assay to identify small molecule agonists of the NFkB signaling pathway - cell viability counter screen (AID 1159515; calls by dose curve; also: series mostly up to about 61 µM; nearly all actives have a fitted effect of over 55% in size)
Procedure, shortened: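 NFkB-bla ME-180 cells, 2,000/well, plated overnight at 37 C; compound added for 5 hr at 37 C. Viability read in the same wells as the bla reporter, by CellTiter-Glo luminescence after 30 min at room temperature.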

[10] = qHTS assay to identify small molecule agonists of the endoplasmic reticulum stress response signaling pathway (AID 1159516; active = well fitted activation curve with a large enough effect in the signal ratio in the repeat runs, not every such curve was filed as active; the % refers to the signal ratio; also: potency is read from the fitted curve at half-maximal effect)
Procedure, shortened: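 CellSensor ESRE-bla HeLa cells, 1,500 per well, plated overnight, then exposed to compounds for 5 hr at 37 C. Beta-lactamase reporter read with LiveBLAzer B/G FRET substrate after 2 hr at room temperature, 405 nm excitation, 460 and 530 nm emission.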

[11] = qHTS assay to identify small molecule agonists of the endoplasmic reticulum stress response signaling pathway - cell viability counter screen (AID 1159517; calls by dose curve;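 also: HeLa cells carrying an ER stress response element beta-lactamase reporter; series mostly up to about 61 µM; nearly all actives have a fitted effect of over 50% in size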)
Procedure, shortened: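 ESRE-bla HeLa cells, 1,500 per well, seeded overnight then treated with compounds for 5 hr at 37 C. After the beta-lactamase read, viability in the same wells is measured by CellTiter-Glo luminescence after 30 min at room temperature.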

[12] = qHTS assay to identify small molecule antagonists of the retinoid-related orphan receptor gamma (ROR-gamma) signaling pathway - cell viability counter screen (AID 1159520); also: nearly all actives have a fitted effect of over 50% in size; also: potency is read from the fitted curve at half-maximal effect
Procedure, shortened: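 Tet-on ROR gamma CHO cells were given compounds for 2 hr, then doxycycline hyclate at 1 uM final, and incubated 16 hr at 37 C. Viability was measured as ATP content by CellTiter-Glo luminescence.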

[13] = target: Nuclear receptor ROR-gamma (Homo sapiens) (UniProt P51449); test: qHTS assay to identify small molecule antagonists of the retinoid-related orphan receptor gamma (ROR-gamma) signaling pathway (AID 1159521; also: nearly all actives have a fitted effect of over 50% in size; also: potency is read from the fitted curve at half-maximal effect)
Procedure, shortened: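 Cells were plated, rested 4 h at 37 C, exposed to compounds for 2 h, then given 1 uM final doxycycline hyclate to induce RORγ expression. After 16 h, ONE-Glo luminescence from the ROR response element reporter was measured.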

[14] = qHTS assay to identify small molecule agonists of the AP-1 signaling pathway - cell viability counter screen (AID 1159525; calls by dose curve; also: nearly all actives have a fitted effect of over 55% in size)
Procedure, shortened: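 AP-1-bla ME-180 cells in Opti-MEM with 0.5% dialyzed FBS, compound exposure 5 h at 37 C in 15-point titration. Viability read in the same wells as ATP content by CellTiter-Glo luminescence, normalised to tetra-n-octylammonium bromide and DMSO controls.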

[15] = qHTS assay to identify small molecule agonists of the vitamin D receptor (VDR) signaling pathway - cell viability counter screen (AID 743224)
Procedure, shortened: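 VDR-bla cells, 4 h after plating, exposed to compounds for 16 h at 37C; viability then read in the same wells as CellTiter-Glo luminescence after 30 min at room temperature, following the bla FRET read.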

[16] = qHTS assay to identify small molecule antagonists of the farnesoid-X-receptor (FXR) signaling pathway - cell viability counter screen (AID 743221; active = well fitted cell-killing curve with a large enough effect in the repeat runs, not every such curve was filed as active; also: nearly all actives have a fitted effect of over 50% in size; also: potency is read from the fitted curve at half-maximal effect)
Procedure, shortened: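 Multiplexed counter screen: viability of FXR-bla HEK 293T cells under agonist stimulation by chenodeoxycholic acid (50 uM, final) and test compound for 16 h at 37 C, measured by CellTiter-Glo luminescence in the reporter wells.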

[17] = target: Vitamin D3 receptor (Homo sapiens) (UniProt P11473); test: qHTS assay to identify small molecule agonists of the vitamin D receptor (VDR) signaling pathway (AID 743222; calls by dose curve)
Procedure, shortened: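 VDR-bla cells plated 4 h at 37 C, then exposed to compounds for 16 h at 37 C. Beta-lactamase reporter activity measured by fluorescence after 2 h room-temperature loading with LiveBLAzer B/G FRET substrate.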

[18] = target: Bile acid receptor (Homo sapiens) (UniProt Q96RI1); test: qHTS assay to identify small molecule agonists of the farnesoid-X-receptor (FXR) signaling pathway (AID 743220; active = well fitted activation curve with a large enough effect in the signal ratio in the repeat runs, not every such curve was filed as active; the % refers to the signal ratio)
Procedure, shortened: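 Beta-lactamase reporter under UAS control in GeneBLAzer FXR HEK 293T cells (5000/well) measured with LiveBLAzer FRET substrate after 2 h at room temperature. Compound exposure lasted 16 h at 37C.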

[19] = target: Retinoic acid receptor RXR-alpha (Homo sapiens) (UniProt P19793); test: qHTS assay to identify small molecule agonists of the RXR signaling pathway (AID 1159527; calls by dose curve; also: nearly all actives have a fitted effect of over 35% in size)
Chain of Retinoic acid receptor RXR-alpha (Homo sapiens) (P19793 whole entry, looked up): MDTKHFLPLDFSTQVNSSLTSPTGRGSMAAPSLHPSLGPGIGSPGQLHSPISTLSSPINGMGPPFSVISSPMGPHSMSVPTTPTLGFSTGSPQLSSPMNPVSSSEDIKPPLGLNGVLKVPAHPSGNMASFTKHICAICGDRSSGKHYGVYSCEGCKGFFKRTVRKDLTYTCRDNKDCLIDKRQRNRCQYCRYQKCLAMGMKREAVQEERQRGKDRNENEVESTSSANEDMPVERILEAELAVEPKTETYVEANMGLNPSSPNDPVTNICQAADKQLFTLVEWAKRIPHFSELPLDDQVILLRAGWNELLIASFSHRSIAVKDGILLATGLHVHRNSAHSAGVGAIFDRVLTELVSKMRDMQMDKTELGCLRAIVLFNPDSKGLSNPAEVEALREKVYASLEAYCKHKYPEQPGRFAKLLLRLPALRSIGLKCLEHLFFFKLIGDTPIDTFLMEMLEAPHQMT
Procedure, shortened: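 Cells plated at 2,000/well, rested 5 hr at 37 C, pin-dosed with DMSO compound solutions, incubated 16 hr, then loaded with B/G FRET substrate for 2 hr at RT before dual-emission fluorescence reading.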

[20] = qHTS assay to identify small molecule agonists of the AP-1 signaling pathway (AID 1159526; calls by dose curve)

| SMILES | Potency [1] | outcome [2] | Potency [3] | outcome [4] | outcome [5] | Potency [6] | Potency [7] | Potency [8] | Potency [9] | Potency [10] | outcome [11] | Potency [12] | Potency [13] | Potency [14] | Potency [15] | Potency [16] | outcome [17] | outcome [18] | Potency [19] | Potency [20] |
| --- | --- | --- | --- | --- | --- | --- | --- | --- | --- | --- | --- | --- | --- | --- | --- | --- | --- | --- | --- | --- |
| Cn1sccc1=O | inactive | inactive | inactive | inactive | inactive | inactive | inactive | inactive | inactive | inactive | inactive | 61.1 µM (active) | 30.6 µM (active) | inactive | – | – | – | – | – | – |
| CCCCC(CC)COCCCN (stereo not given) | inactive | inactive | inactive | inactive | inactive | – | – | inactive | inactive | inactive | inactive | inactive | inactive | inactive | inactive | – | – | – | – | – |
| CC(=O)CC(=O)c1ccccc1 | inactive | inactive | inactive | inactive | – | inactive | – | inactive | inactive | inactive | inactive | inactive | 6.9 µM (active) | inactive | inactive | inactive | inactive | – | – | – |
| O=[N+]([O-])c1cc[n+]([O-])cc1 | inactive | – | inactive | – | inactive | inactive | – | inactive | inactive | inactive | inactive | inactive | 9.69 µM (active) | inactive | – | inactive | inactive | inactive | – | – |
| Cc1cc(O)ccc1N | inactive | inactive | – | inactive | inactive | inactive | – | inactive | inactive | inactive | inactive | 54.8 µM (active) | 24.5 µM (active) | inactive | – | – | – | – | – | – |
| C=CC(C)(CCC=C(C)C)OC(=O)c1ccccc1 (stereo not given) | inactive | – | inactive | – | inactive | inactive | – | – | inactive | inactive | inactive | inactive | inactive | inactive | – | inactive | – | inactive | – | – |
| N#Cc1cc2ccccc2c2ccccc12 | – | inactive | inactive | inactive | inactive | inactive | inactive | inactive | inactive | inactive | inactive | inactive | inactive | inactive | inactive | inactive | – | inactive | inactive | – |
| CCOC(=O)[C@H](CCc1ccccc1)N[C@H]1CCc2ccccc2N(CC(=O)O)C1=O | 29.8 µM (active) | – | 26.6 µM (active) | – | – | – | – | 21.3 µM (active) | inactive | 21.3 µM (active) | inactive | inactive | inactive | inactive | – | 29.8 µM (active) | – | – | inactive | – |
| CCCCCCCCCCCCC(=O)O | – | – | inactive | – | – | – | – | inactive | – | inactive | inactive | inactive | inactive | inactive | inactive | inactive | – | – | – | inactive |
| CCN(CC)CCOc1ccc2c(c1)C(=O)c1cc(OCCN(CC)CC)ccc1-2 | – | inactive | – | – | – | 21.1 µM (active) | – | – | – | inactive | inactive | inactive | inactive | inactive | – | 26.6 µM (active) | – | – | – | inactive |
| COc1ccc([C@@H]2Sc3ccccc3N(CCN(C)C)C(=O)[C@@H]2OC(C)=O)cc1 | inactive | inactive | – | inactive | – | inactive | inactive | – | – | inactive | inactive | inactive | inactive | inactive | – | inactive | – | – | – | inactive |
| Oc1ccc(Cc2ccccc2)cc1 | – | inactive | inactive | – | – | inactive | – | – | – | inactive | inactive | inactive | inactive | inactive | inactive | inactive | inactive | – | inactive | – |
| CN1CCN(C2=Nc3ccccc3Sc3ccc(Cl)cc32)CC1 | inactive | inactive | inactive | inactive | inactive | – | inactive | inactive | – | inactive | inactive | inactive | inactive | inactive | inactive | – | – | – | inactive | – |
